Only some compounds are listed: those with a hit (about 9.1% of all), similar ones and a draw of the others.
Htt clearance – clearance of mutant huntingtin inclusions, primary screen, imaging, HeLa Exon1htt(103Q)mCFP, confocal imaging; aggregate imaging; zero = plate's median compound well; inhibition, % at 1.5 µM; 47,000 tested, 0.42% active;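 active = inhibition of aggregate fluorescence above about 70%, also judged a hit by eye on the cell image, limit read from the data, passing the limit was not always enough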;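 note: cells exposed to compound for three days before fixation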
M1 antagonist – antagonists of rat M1 muscarinic receptor; Muscarinic acetylcholine receptor M1 (Rattus norvegicus), P08482; CHO-M1 cells, Fluo-4 calcium, ACh EC80 antagonist mode; active compounds read low; B-score at 10 µM; 64,000 tested, 3.4% active;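 active = calcium fluorescence response, raw or row-and-column corrected B-score, differing from the plate sample mean either way at a set confidence level, mostly lower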
Target sequence (P08482 whole entry, looked up): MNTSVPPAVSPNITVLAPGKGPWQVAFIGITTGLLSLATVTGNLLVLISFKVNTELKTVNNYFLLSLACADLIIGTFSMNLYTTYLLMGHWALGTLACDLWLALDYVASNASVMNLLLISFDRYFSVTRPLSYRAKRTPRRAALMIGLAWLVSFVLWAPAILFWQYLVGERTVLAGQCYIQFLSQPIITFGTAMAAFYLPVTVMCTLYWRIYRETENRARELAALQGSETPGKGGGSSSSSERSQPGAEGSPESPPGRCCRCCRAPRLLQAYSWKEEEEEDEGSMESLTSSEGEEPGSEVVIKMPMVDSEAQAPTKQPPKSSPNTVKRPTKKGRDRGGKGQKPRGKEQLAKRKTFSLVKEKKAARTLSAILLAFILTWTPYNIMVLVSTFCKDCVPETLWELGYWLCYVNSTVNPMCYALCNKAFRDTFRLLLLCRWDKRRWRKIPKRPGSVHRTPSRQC
D1 mod – D1 CRE-luciferase signal change, two-sided – cell-based, HEK293 D1, dopamine EC30, D1 allosteric modulator project, primary screen. dopamine EC30 potentiation; actives deviate in either direction. B-score at 10 µM. 58,000 tested, 5.9% active. AID 641, 2007;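 active = luminescence count or its row- and column-corrected plate score outside the 99.7% band of the plate's sample wells, on either side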
M1 ag – M1 muscarinic receptor agonists, primary screen, CHO-M1 cells, Fluo-4 calcium, agonist mode | Muscarinic acetylcholine receptor M1 | Fluo-4 calcium fluorescence; active compounds read high | B-score at 10 µM | 64,000 tested, 3% active | AID 626, 2007;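 active = fluorescence rise, raw or as B-score row- and column-corrected plate score, outside the 99.7% band of its plate's samples, either direction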
D1 PAM confirm – D1 receptor positive allosteric modulators, retest, confirmation, cell-based, HEK293 D1, CRE-luciferase, duplicate; shares compounds with D1 mod; dopamine EC30 potentiation; active compounds read high; luminescence at 10 µM; 2,200 tested, 88% active; AID 642, 2007;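 active = luminescence in either of two replicates above the same-plate mean plus 3 SD of the low-dose dopamine control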
D1 no dopamine – D1 receptor agonism without dopamine, confirmation, mechanism study for D1 allosteric modulator project, cell-based, HEK293 D1, CRE-luciferase, secondary assay 1; shares compounds with D1 mod; luminescence, no dopamine; active compounds read high; luminescence at 10 µM; 1,900 tested, 0.8% active; in the data active = luminescence above about 3900
Isoprot counter – counter-screen for D1 modulators: isoproterenol response in HEK293 cells; HEK293 D1 CRE-luciferase, isoproterenol EC30 counter-screen; active compounds read high; luminescence at 10 µM; 2,200 tested, 63% active; shares compounds with D1 mod;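 active = luminescence in either replicate above plate mean of wells with a partly effective reference agonist dose plus 3 SD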;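 note: isoproterenol raises cAMP through native beta-adrenoceptor Gs so signal bypasses D1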
Large screens that a line does not name were inactive (follow-up assays come after a bar, where shown).

COc1ccccc1OCCSc1nc2ccccc2c(=O)[nH]1	none
Cc1ccc(/C(=N\O)c2oc3c(C)c4oc(=O)cc(C)c4cc3c2C)cc1	none (no result: M1 antagonist, D1 mod, M1 ag)
O=C(c1cccc2ccccc12)N1CCN(CC2CC=CCC2)CC1 (configuration not stated)	D1 mod 4.6 | D1 PAM confirm inactive | D1 no dopamine inactive | Isoprot counter inactive
Nc1nonc1-n1nnc(C(=O)c2ccccc2)c1-c1ccccc1	D1 mod 4.3 (no result: Htt clearance) | D1 PAM confirm 9084 | D1 no dopamine inactive | Isoprot counter inactive
Cn1c(=O)n(C)c2cc(NS(=O)(=O)c3ccc4c(c3)CCCC4)ccc21	none
CC(C)(C)C(=O)/C=C(\N)c1ccncc1	none
N#Cc1nc(-c2ccccc2F)oc1N1CCCC1	D1 mod 6.4 | D1 PAM confirm 11832 | D1 no dopamine inactive | Isoprot counter 3016
CC(C)(C)NS(=O)(=O)c1ccc(NS(C)(=O)=O)cc1	none (no result: M1 antagonist, D1 mod, M1 ag)
C=CCNc1nc(-c2ccccc2)nc(-n2ccnc2)n1	D1 mod 8.65 | D1 PAM confirm 22092 | D1 no dopamine inactive | Isoprot counter 3292
Cn1c(NCc2ccco2)nc2c1c(=O)n(Cc1ccc(Cl)cc1Cl)c(=O)n2C	none
O=C(COn1nnc2ccc(Cl)cc21)NCc1ccccc1	none (no result: Htt clearance)
CC1(C)C(=O)OC(c2ccccc2)C2(CCCC2)C1=O (configuration not stated)	none (no result: M1 antagonist, D1 mod, M1 ag)
CN(CC(=O)N1CC=C(c2ccccc2)CC1)S(=O)(=O)c1cnc[nH]1	none (no result: Htt clearance)
Cc1onc(-c2ccccc2)c1C(=O)Oc1cccnc1	D1 mod 6.7 | D1 PAM confirm 13128 | D1 no dopamine inactive | Isoprot counter 3512
CC(C)c1ccccc1OCCCCCNCCO	none (no result: D1 mod)
COc1cc(C2CC(=O)NC3=C2C(=O)CC(C)(C)C3)ccc1O (configuration not stated)	none
CCOC(=O)c1cccnc1SCc1cc(=O)n2ccccc2n1	D1 mod 4.4 | D1 PAM confirm 10728 | D1 no dopamine inactive | Isoprot counter 3652
CCc1nc2sc3ccccc3c(=O)c2c(=O)n1Cc1ccco1	D1 mod 3.4 (no result: Htt clearance) | D1 PAM confirm 12936 | D1 no dopamine inactive | Isoprot counter inactive
Cc1ccc(/C=C/C2=Cc3c(sc(NC(=O)CSc4n[nH]c(N)n4)c3C#N)C(C)(C)C2)o1	none (no result: Htt clearance)
CCN1CCCC1CNC(=O)c1cc(NC(C)=O)c(N(C)C)cc1OC (configuration not stated)	none (no result: Htt clearance)
COc1ccc(CN2CCN(C(=O)c3ccco3)CC2)cc1	D1 mod 4.1 (no result: Htt clearance) | D1 PAM confirm inactive | D1 no dopamine inactive | Isoprot counter inactive
CC(=O)Nc1nc(CC(C)C)cc(-c2ccco2)c1C#N	D1 mod 9.7 (no result: Htt clearance) | D1 PAM confirm 15584 | Isoprot counter 3304
Fc1ccc(-c2cc(C(F)(F)F)nc(NCC3CCCO3)n2)cc1 (configuration not stated)	D1 mod 5.52 (no result: Htt clearance) | D1 PAM confirm 8052 | Isoprot counter inactive
CC(Oc1ccc(Cl)cc1Cl)C(=O)Nc1cccnc1 (configuration not stated)	none (no result: M1 antagonist, D1 mod, M1 ag)
Cc1ccc(C)c(/C(O)=C2\C(=O)C(=O)N(Cc3cccnc3)C2c2cccnc2)c1 (configuration not stated)	none
CN(Cc1ccccc1)c1nc2c(c(=O)[nH]c(=O)n2C)n1CCCSc1ncccn1	none (no result: Htt clearance, D1 mod)
CCn1c2ccccc2c2nc3cc(S(=O)(=O)N4CCOCC4)ccc3nc21	D1 mod 6.5 | D1 PAM confirm 15708 | D1 no dopamine inactive | Isoprot counter 4156
COc1ccccc1N(CN1CCCC1=O)C(=O)COc1ccccc1	none (no result: Htt clearance, D1 mod)
CCCCn1c(NC(C)CC)nc2c1c(=O)[nH]c(=O)n2C (configuration not stated)	D1 mod 11 | D1 PAM confirm 21532 | D1 no dopamine inactive | Isoprot counter 5652
CC(C)n1c(SCC(=O)N2CCCc3ccccc32)nc2c1c(=O)n(C)c(=O)n2C	none (no result: Htt clearance, D1 mod)
c1ccc(-c2csc3nnc(SCc4ccc5c(c4)OCO5)n23)cc1	D1 mod 6.78 | D1 PAM confirm 16212 | D1 no dopamine inactive | Isoprot counter 4660
c1ccc(CSc2nncn2-c2ccccn2)cc1	D1 mod 7.9 (no result: Htt clearance) | D1 PAM confirm 12884 | D1 no dopamine inactive | Isoprot counter 3328
COc1ccccc1N1CCN(CC(O)COc2cccc3ccccc23)CC1 (configuration not stated)	none (no result: Htt clearance)
CN(C)CCCN1C(=O)CSC1c1ccccc1 (configuration not stated)	none (no result: Htt clearance)
O=C(CN1CCOc2ccccc21)N1CCCC1	none (no result: Htt clearance)
Cc1ccc(C(=O)C(OC(=O)CNS(=O)(=O)c2ccccc2)c2ccccc2)cc1 (configuration not stated)	none (no result: M1 antagonist, D1 mod, M1 ag)
COc1ccc(OC)c(NC(=O)CSc2nc3ccccc3c(=O)n2CCNC(C)=O)c1	D1 mod 9.7 (no result: Htt clearance) | D1 PAM confirm 9716 | D1 no dopamine inactive | Isoprot counter inactive
c1ccc(-c2nc(NC3CC3)nc(-n3ccnc3)n2)cc1	D1 mod 10.6 | D1 PAM confirm 26636 | D1 no dopamine inactive | Isoprot counter 3844
COc1ccc(-n2c(SCC#N)nnc2-c2ccc(NS(=O)(=O)c3ccc(C)cc3)cc2)cc1	D1 mod 9.9 (no result: Htt clearance) | D1 PAM confirm 21068 | D1 no dopamine inactive | Isoprot counter 5284
Cn1c(-c2ccc3c(c2)OCO3)cnc1NC(=O)CCC(=O)NCCc1ccccc1	none (no result: Htt clearance)
CC(CSc1nc2ccccc2s1)Cn1c(N2CCCC2)nc2c1c(=O)[nH]c(=O)n2C (configuration not stated)	D1 mod 2.5 (no result: Htt clearance) | D1 PAM confirm 13288 | Isoprot counter 6552
COC(=O)c1ccsc1NC(=O)C1=COCCO1	D1 mod 9.1 (no result: Htt clearance) | D1 PAM confirm 17084 | D1 no dopamine inactive | Isoprot counter 3244
CCCSc1nc(NCc2ccco2)c2c3c(sc2n1)COC(C)(C)C3	none (no result: M1 antagonist, D1 mod, M1 ag)
N#CCSc1nnc(CNc2cccc(Cl)c2)o1	D1 mod 3.97 (no result: Htt clearance) | D1 PAM confirm inactive | Isoprot counter inactive
CCc1ccccc1NC(=O)CSc1nnc(Cn2nnc3ccccc32)n1C	none (no result: M1 antagonist, D1 mod, M1 ag)
COc1ccc(-n2c(SCC(=O)N3CCCC3)nc3c([nH]c4ccccc43)c2=O)cc1	none (no result: Htt clearance)
Cc1onc(-c2ccccc2)c1C(=O)N1CCc2ccccc21	none

Source: PubChem (several laboratories)
